# From PubChem BioAssay
# HTT promoter inh – inhibitors of huntingtin promoter activity | HEK293 HTT promoter firefly luciferase reporter, 24 h | Potency, µM (doses to about 57.5 µM), without a hit: top-dose activity change, negative = inhibition, hits mostly inhibitors | 48,000 tested, 0.93% active; further: potency means the concentration at half of the fitted maximal effect; nearly all actives have a fitted effect of over 50% in size
#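 Luminescence was read after Dual-Glo reagent and a 10 min room-temperature incubation. Values were normalized to vehicle (0% activity) and zero RLU (-100% activity). Reporter HEK293 cells had been exposed to compounds (up to 57.5 uM final) for 24 h.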
# TSG101-PTAP inh – blocks PTAP binding to human TSG101, validation; Potency, µM (highest dose often 115 µM), usual class: inhibitors; 44,000 tested, under 10 active; Fluorescence polarization, FITC-PTAP peptide/Tsg101, 20 min; Q99816; AID 1347069; further: potency means the concentration at half of the fitted maximal effect; 0% is about no effect
# Target sequence (Q99816 whole entry, looked up): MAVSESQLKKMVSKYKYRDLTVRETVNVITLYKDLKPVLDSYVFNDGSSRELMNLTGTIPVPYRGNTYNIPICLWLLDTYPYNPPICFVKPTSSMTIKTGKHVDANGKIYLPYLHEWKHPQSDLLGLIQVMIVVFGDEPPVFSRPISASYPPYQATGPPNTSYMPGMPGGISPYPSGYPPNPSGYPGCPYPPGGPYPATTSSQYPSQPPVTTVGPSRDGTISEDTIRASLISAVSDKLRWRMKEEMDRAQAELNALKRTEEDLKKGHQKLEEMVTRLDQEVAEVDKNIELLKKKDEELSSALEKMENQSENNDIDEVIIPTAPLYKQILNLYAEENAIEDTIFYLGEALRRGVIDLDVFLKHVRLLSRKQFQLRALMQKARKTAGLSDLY
#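 Read-out is FITC fluorescence polarization. Compounds were added to Tsg101 binding domain (10 uM final), then FITC-PTAP peptide (50 nM final), 20 min at r.t. Total S+P intensity flags fluorescent compounds.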
# DRV1 agonist – GPR32 (DRV1) agonism, beta-arrestin recruitment; CHO-K1 GPR32 beta-arrestin PathHunter luminescence, 90 min; zero percent set by DMSO-only wells; 48,000 tested, 2.5% active; AID 1346428; O75388; activation, % at 76.9 µM;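 active means activation of at least 60% and not above a set upper limit, about 1 call in 100 departs from these limits; inconclusive means activation of 40% to 60%, or above that upper limit; inactive means activation under 40%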; further: 0% is about no effect
#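 Agonism was scored by beta-Gal fragment complementation (chemiluminescent read, 1 h detection at ambient temperature) reporting beta-arrestin binding to GPR32 in engineered CHO-K1 cells. Compound treatment lasted 90 min at 37 C, normalized to a DMSO basal control.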
# HTT-AS promoter – activates huntingtin-antisense promoter activity; AID 1508624; 48,000 tested, 0.24% active; Potency, µM (titrated, usually from 57.5 µM), without a hit: at the top dose activity change, positive = activation, most hits filed as activators; HEK293 HTT-AS promoter firefly luciferase reporter, 24 h; response scale: percent change from vehicle, -100% = no light; further: potency means the concentration at half of the fitted maximal effect; nearly all actives have a fitted effect of over 55% in size
#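 HEK293 cells carrying firefly luciferase reporters were seeded at 2,500 per well in Opti-MEM and cultured for 24 h. They were then treated with compounds at up to 57.5 uM final for 24 h at 37 degrees C before Dual-Glo luminescence readout.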
# GALK inh – inhibitors of human galactokinase (GALK); P51570; recombinant GALK, Kinase-Glo ATP luminescence, 1 h; Potency, µM (top dose mostly 57.5 µM), inactives show at the highest dose activity, negative = inhibition, hits mostly inhibitors; 44,000 tested, under 10 active;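 further: plate controls were full GALK reaction for no effect and reaction lacking GALK for full effect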
#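 5 nM GALK with 35 µM ATP and 100 µM galactose in HEPES pH 8.0, MgCl2, NaCl, DTT, BSA; 1 h RT reaction, remaining ATP detected by Kinase-Glo Plus luminescence after 10 min; qHTS concentration series.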
# B2AR arrestin ag – ADRB2 beta-arrestin recruitment. P07550. HTLA Tango cells, beta-arrestin recruitment, luciferase luminescence, 18 h. Potency, µM (highest dose often 46.1 µM), actives largely listed as activators. 44,000 tested, under 10 active;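 further: potency means the concentration at half of the fitted maximal effect; 0% = DMSO and full agonism = EC100 isoproterenol or metaproterenol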
#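 Tango cells expressing recombinant beta2-AR and beta-arrestin were treated with compounds (up to 46 microM titration) in DMEM with 1% FBS for 18 hr at 37 degrees C. Beta-arrestin recruitment drove tTA-dependent luciferase, read by luminescence; curves were fitted and classed.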
# * = called active by the depositor; i = inactive; ? = inconclusive; · = no result shown; ! = not active in a repeat; [ ] = another dose, or the depositor's remark. Only some compounds are listed: those with a hit (about 3.7% of all), similar ones and a draw of the others. Unless noted, the call rests on the fitted dose curve; in most records, active means well fitted curve in the direction sought with a large enough effect; inconclusive means small, poorly fitted or top-dose-only effect, or another doubt; inactive means no such curve, though single readings can be large; an effect the other way counts as inactive or inconclusive.
SMILES,HTT promoter inh,TSG101-PTAP inh,DRV1 agonist,HTT-AS promoter,GALK inh,B2AR arrestin ag
COc1ccc(NC(=O)CSc2nc(-c3ccco3)cc(C(F)(F)F)n2)cc1OC,2.2µM*,i,20,-91%,4%,i
Cc1ccc(NS(=O)(=O)c2ccc3[nH]c4c(c3c2)CCCCCC4)cc1,?,i,102*,-26%,0%,i
COc1ccc(Cc2ccc(NC(N)=O)cc2)cc1-c1cccc(Cl)c1,-2%,·,·,-31%,·,·
COc1cc(NC(=O)CCc2c(C)nc3cc(-c4ccccc4)nn3c2C)cc(OC)c1OC,4µM*,i,-6,-69%,10%,i
CCN(c1cccc(C)c1)S(=O)(=O)c1nnc(NC(=O)c2cccs2)s1,-18%,i,62*,-28%,2%,i
CCOc1ccccc1OCCNC(C)Cc1ccc(OC)c(S(N)(=O)=O)c1 (stereo not drawn),1%,·,·,-6%,·,·
O=C(c1cc(O)c(O)c(O)c1)c1ccc(O)c(O)c1O,0%,·,-28,0%,·,·
c1ccc(N2CCN(c3ncnc4c3nc3n4CCCCC3)CC2)cc1,?,i,?,-53%,6%,i
CC(C)c1c(C(=O)Nc2ccccc2)c(-c2ccccc2)c(-c2ccc(F)cc2)n1CC[C@H](O)C[C@@H](O)CC(=O)O,6%,·,·,-13%,·,·
C#C[C@]1(O)CC[C@H]2[C@@H]3CCC4=Cc5oncc5C[C@]4(C)[C@H]3CC[C@@]21C,-18%,·,33,-34%,·,·
CCC(=C(c1ccc(O)cc1)c1ccc(OCCNC)cc1)c1ccccc1,?,·,·,-28%,·,·
COc1cc2ncnc(Nc3ccc(F)c(Cl)c3)c2cc1OCCCN1CCOCC1,?,·,77*,-32%,·,·
COc1c(C)c2c(c(O)c1CC=C(C)CCC(=O)O)C(=O)OC2,-23%,·,·,-29%,·,·
CCOC(=O)C1CCCN(C(=O)c2cc3c(=O)n(C)c4ccccc4c3s2)C1 (stereo not drawn),?,i,103*,-40%,0%,i
COc1cccc(NC(=O)CSc2nccn2Cc2ccc3c(c2)OCO3)c1,8%,i,75*,6%,-1%,i
CCOc1ccc(CCNC(=O)Cn2c(-c3cccs3)cc3cc(F)ccc32)cc1OCC,?,i,112*,-40%,-2%,i
Cn1cc(-c2cc3n(n2)CCC(=O)N3CCCC(=O)Nc2ccccc2Cl)c2ccccc21,0%,i,60*,-10%,-3%,i
CC1c2ccccc2CN1NC(=O)c1ccc(Cl)c(S(N)(=O)=O)c1 (stereo not drawn),-13%,·,-22,-8%,·,·
COc1ccc(CCNc2oc(COc3cccc(C)c3)nc2C#N)cc1OC,?,i,111*,-32%,-1%,i
CCOC(=O)c1cnc2ccc(C)cc2c1Nc1ccc(N(CC)CC)cc1,25µM*,i,43,-81%,?,i
CN(C)c1ccc(Nc2nc(N)n(C(=O)c3c(F)cccc3F)n2)cc1,21%,·,·,24µM*,·,·
Cc1ccc2nc(-c3ccc(C)c(NC(=O)CSc4ccc(Cl)cc4)c3)oc2c1,15%,i,0,6.3µM*,2%,i
CCOC(=O)c1ccc(NC(=O)CC2Nc3cc(C)c(C)cc3NC2=O)cc1 (stereo not drawn),8.9µM*,i,-33,-90%,0%,i
Cc1ccc(OCC(=O)Nc2ccc3nc(SCc4ccccc4)sc3c2)cc1,-6%,i,-3,-3%,-5%,i
Cc1cc(OCC(=O)Nc2cnn(CCCC(=O)O)c2)ccc1Cl,-12%,i,82*,-5%,-4%,i
SMILES,HTT promoter inh,TSG101-PTAP inh,DRV1 agonist,HTT-AS promoter,GALK inh,B2AR arrestin ag
Cc1ccc(S(=O)(=O)NCCc2csc3nc(-c4ccccc4C)nn23)cc1,-20%,i,80*,-23%,-1%,i
Cc1nc(-c2cccnc2)sc1CCNS(=O)(=O)c1ccc(F)cc1,-11%,i,2,-13%,-3%,i
Cc1cccc(N(C)c2nc3ccc(C)cc3n3cnnc23)c1,13%,i,66*,13%,6%,i
Cc1ccc(S(=O)(=O)Nc2nc3n(n2)C(c2ccc(Cl)cc2)C=C(c2ccccc2)N3)cc1 (stereo not drawn),-15%,i,89*,-14%,4%,i
CO[C@H]1C(=O)[C@]2(C)[C@@H](OC)C[C@H]3OC[C@@]3(OC(C)=O)[C@H]2[C@H](OC(=O)c2ccccc2)[C@]2(O)C[C@H](OC(=O)[C@H](O)[C@@H](NC(=O)OC(C)(C)C)c3ccccc3)C(C)=C1C2(C)C,-16%,·,·,-34%,·,·
O=C(Cc1ccc(Cl)cc1)Nc1ccc2nn(-c3ccccc3)nc2c1,14%,i,85*,19%,-20%,i
COC(=O)c1ccc([C@@H]2Nc3c(cccc3C(F)(F)F)[C@@H]3C=CC[C@@H]32)cc1,-24%,i,-24,-8%,3%,i
O=C(Nc1ccc(O)c(-c2nc3ccccc3o2)c1)c1ccco1,-1%,i,84*,0%,-1%,i
CC(=O)c1c(C)oc2ccc(N(C(=O)Oc3ccccc3)S(=O)(=O)c3ccc(Br)cc3)cc12,·,i,-14,·,1%,i
Cc1ccc(-c2nc3sc(CCNC(=O)c4ccco4)c(C)n3n2)cc1,-21%,i,65*,-11%,0%,i
CC(=O)NCCc1nc2ccccc2n1CCCCOc1ccc(Cl)cc1,-27%,i,76*,-25%,8%,i
COc1ccc(-c2noc(N3CCN(c4ccc(C)cc4)C(C)C3)n2)cc1OC (stereo not drawn),?,i,61*,-31%,-6%,i
Cn1cc(-c2cnn3c(N)c(Br)c([C@H]4CCCNC4)nc23)cn1,?,·,·,-31%,·,·
C=CC[N+]1([C@H]2C[C@H]3[C@@H]4CC[C@H]5C[C@H](O)[C@@H](N6CCOCC6)C[C@]5(C)[C@@H]4CC[C@]3(C)[C@H]2OC(C)=O)CCCC1,-2%,·,·,-7%,·,·
COc1ccc(-c2nc3ccc(NS(=O)(=O)c4ccc(Cl)cc4)cc3o2)cc1,-20%,i,79*,-13%,0%,i
COc1cc(C2c3c(-c4ccc(C)cc4)n[nH]c3C(=O)N2c2ccc(F)cc2)ccc1O (stereo not drawn),?,i,104*,-55%,0%,i
CCOc1cccc(NC(=O)C2CC(=O)N(C)C(=Nc3ccc(OC)cc3)S2)c1 (stereo not drawn),-21%,i,20,-17%,2%,i
Cc1cccc(CNC(=O)CCCN2C(=O)CCn3nc(-c4cn(C)c5ccccc45)cc32)c1,0%,i,-8,-23%,0%,i
